Our source for the inhibition values is PubChem BioAssay.

Values without a mark were called inactive. Active and inactive are the calls of the source. Unless noted, no stated cut-off is given here; in the data, active means inhibition above about 33%; inactive means the rest.

Experiment [1] is described as follows: StAR promoter reporter inhibitors, counter-screen for LRH-1 inverse agonist project, cell-based, luminescence, high throughput (AID 651611; in the data active means inhibition above about 28%). The settings on record: StAR promoter luciferase reporter counterscreen, at 3.6 µM, stronger effect = higher value. On the technique in general: A counterscreen serves to expose hits that act by an unwanted route or on another target.

The target of experiment [2] is Nuclear receptor subfamily 5 group A member 2 (Homo sapiens) (UniProt O00482). Nature of the experiment: NR5A2 activity suppression in reporter cells – cell-based, luminescence, confirmation (AID 651613; in the data active means inhibition above about 42%;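 further: HEK293T cells co-transfected with LRH-1 and StAR promoter luciferase reporter; 0% = vehicle wells and 100% = parental cells lacking receptor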). The settings on record: cell-based LRH-1 luciferase reporter, inverse agonism; at 3.6 µM; stronger effect = higher value.
Sequence of Nuclear receptor subfamily 5 group A member 2 (Homo sapiens) (O00482 whole entry, looked up): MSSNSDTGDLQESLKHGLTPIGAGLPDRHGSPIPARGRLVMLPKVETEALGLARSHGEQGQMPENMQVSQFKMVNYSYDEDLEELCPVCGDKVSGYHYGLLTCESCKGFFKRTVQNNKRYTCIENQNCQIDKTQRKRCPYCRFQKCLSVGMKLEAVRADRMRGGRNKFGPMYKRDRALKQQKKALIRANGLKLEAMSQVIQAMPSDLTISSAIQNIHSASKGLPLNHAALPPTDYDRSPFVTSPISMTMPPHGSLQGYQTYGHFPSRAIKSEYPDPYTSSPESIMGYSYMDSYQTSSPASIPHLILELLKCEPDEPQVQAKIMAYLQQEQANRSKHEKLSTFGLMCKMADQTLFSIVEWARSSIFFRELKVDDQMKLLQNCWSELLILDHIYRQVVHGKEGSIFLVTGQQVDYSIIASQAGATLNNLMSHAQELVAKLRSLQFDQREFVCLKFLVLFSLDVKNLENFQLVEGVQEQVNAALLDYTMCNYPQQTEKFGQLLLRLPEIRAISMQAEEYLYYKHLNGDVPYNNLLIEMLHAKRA
The target of experiment [3] is Steroidogenic factor 1 (Homo sapiens) (UniProt Q13285). The experiment in a line: inverse agonism at SF1 nuclear receptor – cell-based, luminescence, high throughput, counter-screen for LRH-1 inverse agonist project (AID 651614; in the data active means inhibition above about 44%;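 further: cells cotransfected with StAR promoter reporter and SF1 expression vector; 0% = vehicle on cells with receptor and 100% = vehicle on cells lacking receptor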). The settings on record: cell-based SF1 luciferase reporter, at 3.6 µM, stronger effect = higher value.
Sequence of Steroidogenic factor 1 (Homo sapiens) (Q13285 whole entry, looked up, the tested form may be a part): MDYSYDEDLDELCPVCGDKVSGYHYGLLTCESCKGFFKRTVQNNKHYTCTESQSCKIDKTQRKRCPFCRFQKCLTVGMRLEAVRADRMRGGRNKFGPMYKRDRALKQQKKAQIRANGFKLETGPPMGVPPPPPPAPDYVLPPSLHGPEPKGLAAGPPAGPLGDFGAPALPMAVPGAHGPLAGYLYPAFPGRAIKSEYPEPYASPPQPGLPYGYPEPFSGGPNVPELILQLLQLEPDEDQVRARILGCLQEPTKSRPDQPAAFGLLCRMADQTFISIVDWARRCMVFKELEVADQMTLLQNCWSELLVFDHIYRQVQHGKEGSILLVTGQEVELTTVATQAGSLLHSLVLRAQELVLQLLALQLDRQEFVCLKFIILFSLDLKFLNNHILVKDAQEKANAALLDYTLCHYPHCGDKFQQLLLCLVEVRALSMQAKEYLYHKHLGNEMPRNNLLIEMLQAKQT
A short description of experiment [4]: compounds suppressing VP16-driven luciferase signal – cell-based, luminescence, high throughput, counter-screen for LRH-1 inverse agonist project (AID 651615). The settings on record: Gal4-VP16 luciferase reporter cells, at 3.6 µM, stronger effect = higher value.

As for `Cc1csc(NC(=O)CSc2nc3[nH]c(=O)cc(O)c3s2)n1`, the inhibition in experiment [1] was 15.2%; in experiment [2], 60.5% (active); in experiment [3], 68.1% (active); in experiment [4], -21.4%.
On the same counts, the results for `Cc1[nH]c2ccccc2c1/C=N/Nc1ccc([N+](=O)[O-])cc1` are -1.71%, 55.8% (active), 56.5% (active) and -3.15%.
On the same counts, the results for `COc1ccc(S(=O)(=O)N2CCN(CC(=O)Nc3ccc(C)c(F)c3)CC2)cc1` are 17.5%, 58.6% (active), 51.9% (active) and -4.75%.
On the same counts, the results for `O=C(OCC(=O)N1CCN(C(=O)COC(=O)c2ccc(O)cc2O)CC1)c1ccc(O)cc1O` are 14.4%, 61% (active), 61.2% (active) and 3.8%.
On to `COc1ccc(CNC(=O)c2sc(=O)n(Cc3ccc(-c4ccccc4)cc3)c2C)cc1OC`, for which the inhibition is 26% in experiment [1], 37.7% in experiment [2], 42.5% in experiment [3] and 31.6% (active) in experiment [4].
Turning to `COc1cccc(-c2cc(C(=O)Nc3ccncc3)c3ccccc3n2)c1`, the inhibition in experiment [1] is 9.54%; in experiment [2], 35.2%; in experiment [3] it was 39.4%; in experiment [4] it was -5.71%.
Take `COc1ccc(N2CCN(C(=O)C3CCC(Cn4c(=S)[nH]c5ccccc5c4=O)CC3)CC2)cc1` (stereo unspecified): the inhibition in experiment [1] is 9.08%; in experiment [2], 36.1%; in experiment [3], 39.2%; in experiment [4] it was 26.8%.
For `COc1ccc(CCNC(=O)c2ccccc2NC(=O)CN2CCN(c3ccccc3O)CC2)cc1`, the inhibition in experiment [1] was 33.3% (active); in experiment [2], 48% (active); in experiment [3], 50.4% (active); in experiment [4], -22.9%.
For `Cc1ccc(NC(=O)CSc2ccc3c(c2)OCCO3)c(O)c1`, the inhibition in experiment [1] was 11.1%; in experiment [2], 54.6% (active); in experiment [3], 46.5% (active); in experiment [4] it was 35.5% (active).
For `COc1ccccc1NC(=O)CN1CCN(CC(=O)Nc2ccc(S(N)(=O)=O)cc2)CC1`, the inhibition in experiment [1] is 19.1%; in experiment [2], 49.8% (active); in experiment [3], 47.7% (active); in experiment [4] it was -15.6%.
In the case of `COc1cccc(-c2cnc3c(NC=O)cc(-c4ccc(S(C)(=O)=O)cc4)cn23)c1`, the inhibition in experiment [1] is 30.2% (active); in experiment [2] it was 61.5% (active); in experiment [3] it was 52.4% (active); in experiment [4], -0.78%.
As for `C#Cc1ccc(NC(=O)C2(C)CCN2C(=O)Cc2ccc(C(C)(C)C)cc2)cc1` (stereo unspecified), the inhibition in experiment [1] was 4%; in experiment [2], 48% (active); in experiment [3] it was 39%; in experiment [4], 43.9% (active).
Consider `COc1cc(C2c3cc4c(cc3OC(Nc3ccc(C(=O)O)cc3)C2C)OCO4)cc(OC)c1OC` (stereo unspecified), for which the inhibition is 44.5% (active) in experiment [1], 49.7% (active) in experiment [2], 60.9% (active) in experiment [3] and 26.4% in experiment [4].
`CC1CCC2(CC1)NC(=O)N(CC(=O)Nc1ccc(N3CCOCC3)cc1)C2=O` (stereo unspecified): the inhibition in experiment [1] was 11.8%; in experiment [2], 45.8% (active); in experiment [3] it was 37.4%; in experiment [4] it was -8.77%.
With `Cc1ccc(NC(=O)CSc2nnc(-c3n[nH]c4ccccc34)n2-c2ccccc2)c(C)c1`, the inhibition in experiment [1] is 3.14%; in experiment [2] it was 60.5% (active); in experiment [3], 60.3% (active); in experiment [4], 4.59%.
On the same counts, the results for `Cc1c(Cl)cccc1NC(=O)CSc1nc2ncc(Cl)cc2[nH]1` are 18.2%, 69% (active), 58% (active) and 1.96%.
On the same counts, the results for `Cc1cc(S(=O)(=O)NCc2ccncc2)c(C)cc1Br` are -10.6%, 39%, 38.6% and 41.4% (active).
On the same counts, the results for `CCCOc1ccc(N)cc1N` are 11.1%, 21.4%, 27% and -3.38%.
Regarding `COc1ccc(C[C@@H]2OC3(C=CC(=O)C=C3)O[C@H]2Cc2ccc(OC)cc2)cc1`, the inhibition in experiment [1] was 37.5% (active); in experiment [2], 68.4% (active); in experiment [3], 66% (active); in experiment [4], 70.6% (active).
With `O=C(COC(=O)CCN1C(=O)C2CC=CCC2C1=O)NCCc1ccc(F)cc1` (stereo unspecified), the inhibition in experiment [1] was 7.75%; in experiment [2], 63.2% (active); in experiment [3], 55% (active); in experiment [4], -1.34%.
As for `CO/N=C\C(=N\Nc1ccc(OC)cc1)C(=O)c1ccccc1`, the inhibition in experiment [1] is -11.7%; in experiment [2], 49.5% (active); in experiment [3], 36.8%; in experiment [4], 5.9%.
For the molecule `CCc1ccccc1NC(=O)CSc1nnc([C@@H](NC(=O)OC(C)(C)C)C(C)C)o1`, the inhibition in experiment [1] is 5.95%; in experiment [2], 45.9% (active); in experiment [3], 45.9% (active); in experiment [4] it was 0.4%.
Take `O=C(CSc1nc2ccccc2c(=O)n1-c1ccc(F)cc1)Nc1ccc(N2CCOCC2)cc1`: the inhibition in experiment [1] was 2.2%; in experiment [2], 29.5%; in experiment [3] it was 25.7%; in experiment [4], 6.2%.
For `CS/C(=C\[N+](=O)[O-])Nc1ccc(OC(F)(F)F)cc1`, the inhibition was 42% (active) in experiment [1], 83.9% (active) in experiment [2], 84.6% (active) in experiment [3] and 9.63% in experiment [4].

The term inhibition denotes the change of the read-out against control, counted positive when it falls.
